Rows were chosen to be rich in hits. Some 4.6% of all compounds tested hit in one or more screens of this group.
D1 antag: human D1 dopamine receptor antagonism; HEK293 TREx D1 cells, calcium flux, dopamine EC80; hits give low values; hit rate 3.2% among 360,000; activity change, negative = inhibition, % at 10 µM; P21728; in the data active = activity change below about -30%; also: % is scaled to controls: 0 for no effect and ±100 for the full control effect
Target sequence (P21728 whole entry, looked up): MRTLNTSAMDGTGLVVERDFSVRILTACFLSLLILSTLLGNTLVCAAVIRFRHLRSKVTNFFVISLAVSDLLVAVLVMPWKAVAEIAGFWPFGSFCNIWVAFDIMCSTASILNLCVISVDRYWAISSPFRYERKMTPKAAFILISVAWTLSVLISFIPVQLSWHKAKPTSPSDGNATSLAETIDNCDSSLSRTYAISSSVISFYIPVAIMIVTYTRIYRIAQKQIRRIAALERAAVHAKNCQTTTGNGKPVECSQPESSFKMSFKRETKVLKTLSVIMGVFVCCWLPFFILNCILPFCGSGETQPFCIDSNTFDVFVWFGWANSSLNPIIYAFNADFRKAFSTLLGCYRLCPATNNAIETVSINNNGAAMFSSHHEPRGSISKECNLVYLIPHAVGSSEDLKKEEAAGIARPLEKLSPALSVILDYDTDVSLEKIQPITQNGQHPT
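Compound effects on dopamine-evoked calcium signalling were measured in tetracycline-induced HEK293 Trex D1 cells. Dopamine at EC80 followed a 180 s compound pre-read, and fluorescence was tracked kinetically for 180 s more.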
TRHR PAM: TRH receptor (human) allosteric enhancement; enhancement, % at 2 µM; hit rate 0.66% among 360,000; AID 493056; TRHR cells, fluo-8 calcium fluorescence, EC20 TRH enhancement; in the data active = enhancement above about 30%; also: 0% is about no effect
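TRHR-expressing cells loaded with fluo-8 calcium dye were read kinetically (ex 480/em 530) during compound addition, then stimulated with an EC20 of TRH (10 nM final). Enhancement of the Gq-mediated intracellular calcium response was scored.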
D1 potentiator: human D1 dopamine receptor positive modulation; P21728; HEK293 TREx D1 cells, calcium flux, dopamine EC20 potentiation; potentiation, % at 10 µM; hit rate 0.036% among 360,000; in the data active = potentiation above about 30%; also: 0% is about no effect
TRHR agonist: TRH receptor (human) agonism; P34981; hit rate 0.18% among 360,000; activation, % at 2 µM; TRHR cells, calcium flux fluo-8, FDSS agonist mode; also: 0% is about no effect
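Agonist-mode FDSS calcium read (Ex 480/Em 530, 1 s cycles) in 1536-well TRHR cells with fluo-8 dye, after 10-cycle baseline and 23 nL compound addition; TRH at EC20 (10 nM final) added afterwards for the enhancer phase.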
D1 ag: agonists of human D1 dopamine receptor; HEK293 T-REx D1 cells, calcium flux, agonist mode; activation, % at 2 µM; hit rate 1% among 360,000; AID 504660; also: 0% is about no effect
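Tetracycline-induced HEK293 TREx D1 cells, force-coupled to calcium signalling, were dye-loaded with a no-wash calcium kit. Compound was pin-added after a 10 s baseline. Fluorescence was read kinetically at 1 cycle/s for 180 s, with calcium rises flagged as agonism.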
* = called active by the depositor; . = not tested or not shown. Rule as the data show it, unless noted: active = activation above about 30%; inactive = the rest.

SMILES	D1 antag	TRHR PAM	D1 potentiator	TRHR agonist	D1 ag
CC(C)c1ccc(C(=O)Nc2ccc(-c3nc4ccccc4s3)c(Cl)c2)cc1	-11	-6	-6	-1	7
Cc1cc(C)nc(SCC(=O)c2ccc(O)c(O)c2)n1	2	-2	-8	0	6
O=C(Nc1ccc(-c2nc3cc(Cl)ccc3c(=O)o2)cc1)c1ccco1	-32*	8	-9	0	1
CN1CCN(C(=O)CCCOc2ccc(Cl)cc2Cl)CC1	-9	0	-10	0	5
Cc1cc(C)nc(Nc2nc3ccccc3o2)n1	-31*	-1	-14	1	5
NC(=O)c1c(NC(=O)c2ccncc2)sc2c1CCCC2	3	-4	-2	0	1
Cc1ccc(C2Nc3cc(C)c(C)cc3-n3c(-c4ccccc4)c4c(=O)n(C)c(=O)n(C)c4c32)o1 (stereo not given)	20	4	-2	0	-1
CCN(CC)c1ccc2cc(-c3nc(-c4cc(OC)c(OC)c(OC)c4)no3)c(=O)oc2c1	-29	13	-1	122*	153*
COc1ccc(CCNC(=O)C23CN(Cc4ccccc4)CC2C(c2cccc([N+](=O)[O-])c2)=NO3)cc1 (stereo not given)	21	0	0	0	3
CN(C)CCNC(=O)c1cc2c(s1)-c1ccccc1OC2	-53*	19	-8	0	122*
COc1ccc(NC(=O)c2c(NCc3ccc(C)o3)sc3c2CCCCC3)c(OC)c1	-16	-6	-2	0	1
Cc1ccc(N2CC(c3nnc(Cc4ccc(Cl)cc4)o3)CC2=O)cc1 (stereo not given)	-24	2	-2	-1	17
Cc1ccc(SCc2nc(-c3ccc(C(=O)NCc4ccc(Cl)cc4)cc3)oc2C)cc1	-84*	-10	-3	0	2
Nc1nonc1N/N=C/c1c(O)ccc2ccccc12	-22	4	-9	1	31*
CCOc1cccc2cc(-c3nc(-c4ccccc4C)no3)c(=O)oc12	-15	-3	-4	0	2
Cc1ccccc1C(=O)Nc1cc(NC(=O)c2ccccc2C)cc(C(=O)O)c1	-38*	2	-4	0	7
O=c1[nH]c(CN2CCN(c3ccccc3)CC2)nc2ccccc12	6	1	-7	0	3
CCOc1ccc(NC(=O)NCCc2c(C)nn(C)c2C)cc1	10	6	0	0	0
COc1ccc(NC(=O)Cn2c(=O)cnc3ccccc32)cc1S(=O)(=O)N1CCCCC1	-48*	7	-4	-1	-2
CC(C)Nc1nc(NC(C)(C)C)nc(Oc2ccc(=O)n(C)n2)n1	14	-2	0	0	47*
O=[N+]([O-])c1ccc(OCC(O)CN(CCO)CCO)cc1 (stereo not given)	-35*	-2	-1	0	4
Cc1ccccc1OCC(=O)NNC(=S)NC(=O)c1ccccc1[N+](=O)[O-]	-57*	0	-6	-1	2
CCOC(=O)N1CCC(NC(=O)c2ccc(CNS(=O)(=O)c3ccc(F)cc3)cc2)CC1	-34*	-7	-5	0	4
Cc1cc(CNC(=O)c2cc(COc3ccc(F)c(F)c3)on2)nn1C	-3	3	1	1	27
CCCCN(c1ccccc1)c1ncnc2c1cnn2-c1ccc(Cl)cc1	12	12	1	0	1
SMILES	D1 antag	TRHR PAM	D1 potentiator	TRHR agonist	D1 ag
CN1/C(=C/C=C(C#N)C#N)C(C)(C)c2ccccc21	5	5	12	0	116*
CN(C)S(=O)(=O)c1ccc2c(c1)N(CC(=O)NCc1cccc(Br)c1)C(=O)CS2	-14	-2	4	-1	5
O=c1cc(-c2ccccc2)n2c(SCc3ccc([N+](=O)[O-])cc3)nnc2[nH]1	.	5	2	0	-5
COCCn1c(C)cc(O)c(C(c2ccccc2F)N2CCN(c3ccccc3)CC2)c1=O (stereo not given)	-7	-6	4	0	2
Cc1oc(-c2ccccc2Cl)nc1CS(=O)CC(=O)NC1CC1 (stereo not given)	-60*	3	-4	0	0
CC(C)(C)OC(=O)NCC12C=CC(O1)C1C(=O)N(Cc3ccccc3)C(=O)C12 (stereo not given)	-33*	1	4	0	18
N#Cc1cccc(NC(=O)COC(=O)Cn2nc(-c3ccccc3)oc2=O)c1	-85*	-8	.	0	18
Cc1ccccc1CNC(=O)c1ccc2nc(C(C)C)oc2c1	1	6	-2	0	6
Cc1ccc(S(=O)(=O)c2nc(-c3cccc(C)c3)oc2N2CCCCC2)cc1	26	-6	0	0	5
CCCCSC1=N/C(=C/c2ccsc2)C(=O)N1c1ccccc1	-45*	-8	-13	2	16
COc1ccccc1OS(=O)(=O)c1ccc(NC(C)=O)cc1	-12	4	1	0	6
COc1ccc(Cl)cc1NC(=O)CN(C)C(=O)c1cc2c(s1)CCCC2	-38*	2	-5	0	6
Cc1ccc(S(=O)(=O)Cc2ccc(C(=O)N3CCC(C(N)=O)CC3)o2)cc1	6	36*	3	0	2
CC(C)N(CCNCC(O)COc1ccc(C(C)(C)c2ccccc2)cc1)C(C)C (stereo not given)	-18	22	-3	2	63*
Cc1ccc(-n2c(=O)c3ccc(C(=O)NCc4ccco4)cc3n(CC(=O)Nc3ccccc3C(F)(F)F)c2=O)cc1	4	5	1	2	9
Cc1[nH]c2ccc(-c3nnc(SCC(=O)c4ccc(F)cc4)o3)cc2c1C	-40*	5	-7	1	2
COc1ccc(N(CC(=O)NCCOc2ccccc2)S(=O)(=O)c2ccc(C)cc2)cc1	4	-6	-7	0	2
CC(c1ccccc1)C1CC(=O)N(CC(=O)O)C1=O (stereo not given)	-32*	11	-7	0	6
O=[N+]([O-])c1cccc(S(=O)(=O)c2ccc(NCCO)c([N+](=O)[O-])c2)c1	-44*	-11	-2	0	6
N=c1n(Cc2ccccc2)c2ccccc2n1CC(O)COc1ccc(Cl)cc1Cl (stereo not given)	-7	5	32*	3	87*
COc1cccc2cc(C(=O)N(C)C3CCN(C)CC3)c(=O)oc12	-39*	5	-10	1	1

Assay outcomes deposited in PubChem by National Center for Advancing Translational Sciences (NCATS).
